Experimental data: article PMC4336329 (PLoS ONE, 2015)
Screen size: about 310,000 compounds; about 14,000 (4.5%) showed an effect of 50% or more. Effects have a minus sign here. The entries come from a sample that favours strong results as a whole.

What follows are compounds tested against human ether-à-go-go-related gene (hERG) potassium channel (human, UniProt Q12809) (assay: primary screen, population patch clamp on CHO cells stably expressing hERG; higher = less effect of the substance).
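Also: peak tail current of the secondary pulse compared with the same well before compound.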

Chain of human ether-à-go-go-related gene (hERG) potassium channel (Q12809 whole entry, looked up): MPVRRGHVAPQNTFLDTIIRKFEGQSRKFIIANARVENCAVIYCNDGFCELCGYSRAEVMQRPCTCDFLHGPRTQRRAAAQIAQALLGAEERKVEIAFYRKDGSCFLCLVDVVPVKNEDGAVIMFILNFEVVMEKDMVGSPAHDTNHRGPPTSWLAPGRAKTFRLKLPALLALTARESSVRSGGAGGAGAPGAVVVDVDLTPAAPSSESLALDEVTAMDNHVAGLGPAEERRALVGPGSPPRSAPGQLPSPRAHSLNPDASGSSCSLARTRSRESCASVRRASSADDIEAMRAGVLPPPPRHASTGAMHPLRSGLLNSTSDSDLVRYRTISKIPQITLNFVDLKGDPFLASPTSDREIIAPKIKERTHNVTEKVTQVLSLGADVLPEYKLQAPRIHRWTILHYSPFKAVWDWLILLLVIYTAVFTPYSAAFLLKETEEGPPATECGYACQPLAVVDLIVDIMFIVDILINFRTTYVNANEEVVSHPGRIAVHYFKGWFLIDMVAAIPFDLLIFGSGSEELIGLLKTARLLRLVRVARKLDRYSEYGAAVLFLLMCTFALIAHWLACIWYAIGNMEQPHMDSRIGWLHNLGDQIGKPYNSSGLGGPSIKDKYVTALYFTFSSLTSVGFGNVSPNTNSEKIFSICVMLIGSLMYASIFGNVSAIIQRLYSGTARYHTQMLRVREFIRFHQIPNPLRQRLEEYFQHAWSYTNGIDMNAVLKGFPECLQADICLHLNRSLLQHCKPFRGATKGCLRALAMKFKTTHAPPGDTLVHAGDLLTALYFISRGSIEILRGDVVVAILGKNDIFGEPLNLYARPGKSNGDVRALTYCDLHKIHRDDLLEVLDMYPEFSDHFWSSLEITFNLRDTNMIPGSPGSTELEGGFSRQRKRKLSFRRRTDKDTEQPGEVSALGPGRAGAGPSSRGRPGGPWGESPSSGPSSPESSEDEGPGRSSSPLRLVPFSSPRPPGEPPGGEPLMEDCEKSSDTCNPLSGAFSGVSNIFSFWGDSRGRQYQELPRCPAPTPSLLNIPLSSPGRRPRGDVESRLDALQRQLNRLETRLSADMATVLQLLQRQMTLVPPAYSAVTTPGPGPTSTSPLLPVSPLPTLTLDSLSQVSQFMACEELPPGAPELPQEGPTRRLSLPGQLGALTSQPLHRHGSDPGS

Compound | hERG current change (%, negative = inhibition) at 10uM
O=C(OCc1nnc(-c2cccs2)o1)c1cccnc1Cl | 4.2%
CCC(C)n1c(-c2cccs2)nc2nc3ccccc3nc21 (stereo not shown) | -4.95%
Cc1cccc(Nc2ncnc3onc(-c4ccc(F)cc4)c23)c1C | -4.56%
O=C(NCc1ccccc1)c1cc(S(=O)(=O)N2CCCCC2)ccc1N1CCOCC1 | -20.1%
CC(C)=CCN1CCN(Cc2cccn2-c2ncccn2)CC1CCO (stereo not shown) | -39.6%
COc1ccc(-n2c(-c3cccc(OC)c3)nc(=S)c3c2CCCC3)cc1 | 8.47%
O=C(O)c1c2c(nc3ccccc13)CCCCC2 | 15.8%
O=C(N/N=C\c1ccc(-c2ccc([N+](=O)[O-])cc2)o1)C1COc2ccccc2O1 (stereo not shown) | -7.36%
COc1cccc(C(=O)C2CCCN(Cc3cn[nH]c3C3CCCCC3)C2)c1 (stereo not shown) | -32.1%
COc1ccc(CN(C)CC(=O)Nc2ccc(SC(F)F)cc2)cc1OC | -76.2%
CN(C)CCCn1c(=O)n(Cc2ccco2)c(=O)c2c3c(sc21)CCCCC3 | -71.1%
COCc1cccc(C2=CC(=O)C[C@H](c3ccc(OC)cc3)C2)c1 | -20.7%
CC(=O)c1ccc(NC(=O)Cn2cnc(S(=O)(=O)N3CCC(C)CC3)c2)cc1 | 21.4%
O=C(CCCCCn1c(=S)[nH]c2ccc(N3CCOCC3)cc2c1=O)NCc1ccccc1 | 12%
CCOC(=O)C1CCN(c2c(N3CCN(Cc4ccccc4)CC3)c(=O)c2=O)CC1 | -73.4%
Cc1ccc(OS(=O)Nc2cccc3nccnc23)cc1 (stereo not shown) | -18.6%
OC(COc1cccc2ccccc12)CN1CCN(c2ccc(Cl)cc2)CC1 (stereo not shown) | -3.42%
O=C(Cc1ccc(NS(=O)(=O)c2ccc(F)cc2)cc1)NCc1ccccc1 | -16.4%
CCCNC(=O)C12CCC(C)(C(=O)O1)C2(C)C (stereo not shown) | 17.2%
CCn1cc(C(=O)NCCCN2CC(C)CC(C)C2)c(=O)c2cc(S(=O)(=O)N(C)C)ccc21 (stereo not shown) | -55.5%
Cc1cc(CN2CCC(n3nccc3NC(=O)c3ccccc3Cl)CC2)cc(C)c1O | -74.2%
O=C(CN1CCN(Cc2ccccc2Cl)CC1)N/N=C/C=C\c1ccccc1[N+](=O)[O-] | -76.2%
CCOC(=O)C1(Cc2cccc(OC)c2)CCN(Cc2cccc3c2OCO3)CC1 | -39.4%
S=C(NCCN1CCOCC1)Nc1ccc(Cl)cc1Cl | -18%
COC(=O)C(Sc1nc(C)cc(C)c1C#N)c1ccccc1 (stereo not shown) | -10.6%
Cc1nc(C)c(-c2ccc(SCc3ccccc3F)nn2)s1 | 4.94%
CC(NC(=O)CSc1nnc(-c2cc3cc(Cl)ccc3o2)n1C)c1ccccc1 (stereo not shown) | -12%
COc1ccccc1NC(=O)N1CCN(c2cccc(C(F)(F)F)c2)CC1 | -76.6%

Compound | hERG current change (%, negative = inhibition) at 10uM
CC(=O)c1cccc(-n2nnnc2SCC(=O)Nc2cccc(NC(=O)c3ccco3)c2)c1 | -60.7%
O=C(NCCCN1CCC(Cc2ccccc2)CC1)C1CCC(=O)N1C1CCCC1 (stereo not shown) | 6.52%
COc1cc(C(=O)Nc2ccc3c(c2)ncn3C(C)(C)C)cc(OC)c1OC | 9.04%
CC(C)CNC(=O)CCc1nc(-c2ccccc2)no1 | 10.4%
COc1ccc(CN(C(=O)c2cc(=O)c3ccccc3o2)C2CCS(=O)(=O)C2)cc1 (stereo not shown) | -30.4%
O=C(O)CC1(CC(=O)NCc2cc(F)cc3c2OCOC3)CCCCC1 | 6.25%
CCN1CCN(C(c2ccccc2)c2nnnn2Cc2ccccc2)CC1.Cl (stereo not shown) | -27.4%
O=C(CSc1nc2ccccc2c(=O)n1CCCO)NCc1ccccc1 | -41.5%
CCCOC(=O)c1cccc(NC(=O)C(C)(C)C)c1 | 1.43%
CC1=Nc2cc(C(=O)N3CCCC3)ccc2Sc2c(C)ccc(C)c21 | -19.5%
O=C(CN(Cc1ccccc1)C(=O)CCC(=O)Nc1nccs1)NCc1ccc(F)cc1 | -1.38%
O=C(Cc1c(Cl)cccc1Cl)OCC(=O)N1CCN(C(=O)c2ccco2)CC1 | -14.9%
COc1ccc(C(=O)NCc2ccccc2OC)c(OC)c1 | -11.6%
COc1ccc([N+](=O)[O-])cc1NCc1ccccc1.O=C(O)C(=O)O | 2.96%
O=C(Nc1ccc(Cl)c(Cl)c1)N1CCC(N2CCCCC2)CC1 | -63.5%
COc1ccc(CNC(=O)CN(Cc2ccc(OC)cc2)C(=O)CCC(=O)Nc2ccccn2)cc1 | -64.4%
CC(NC(=O)C1CCN(S(=O)(=O)N2CCC3(CC2)OCCO3)CC1)c1ccccc1 (stereo not shown) | 20.9%
N#CC(Cc1ccccc1OC(F)F)c1nc2ccccc2[nH]1 (stereo not shown) | -16.2%
CCCCN(C(=O)NC(=O)Nc1ccccc1OC)S(C)(=O)=O | -2.42%
CC(=O)c1cnc(Nc2nc(C)c3ccccc3n2)nc1C | 17.3%
CCOC(=O)/C(C#N)=C/C=C1/C=CC=CN1C | 3.01%
COC(=O)Nc1ccc2c(c1)N(C(=O)CCN1CCOCC1)c1ccccc1S2.Cl | 2.68%
COc1cc(CC(=O)N(C)CC(=O)Nc2cc(C)ccc2C)cc(OC)c1OC | 11%
COCCNC(=O)c1ccc(N2CC3CC(C2)c2cccc(=O)n2C3)c([N+](=O)[O-])c1 (stereo not shown) | 21.4%
CNC(=O)CSc1nnc(-c2cccnc2)n1-c1ccc(C)cc1 | 13.6%
Cc1cc(C)nc(N2CCC(C(=O)NCc3ccccc3F)CC2)n1 | 27%
O=C(CCNC(=O)c1ccco1)Nc1ccccc1 | 15%
